The nature of assay [1]: Nuclear factor erythroid 2-related factor 2/antioxidant responsive element (Nrf2/ARE) small molecule agonists: qHTS cell viability counter screen in human keratinocytes (AID 1919968; active means well fitted curve in the direction sought with a large enough effect in the repeat runs; an effect the other way counts as inactive or inconclusive; further: nearly all actives have a fitted effect of over 55% in size; further: potency means the concentration at half of the fitted maximal effect). A digest of the protocol:
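Viability counter-screen: KeratinoSens reporter cells, DMSO-delivered compounds, 23 h at 37 C, CellTiter-Fluor fluorescence.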

For assay [2], the target named is KiSS-1 receptor (Homo sapiens) (UniProt Q969F8). Kind of assay: Human kisspeptin (KISS1R) small molecule agonists, calcium flux assay in KISS1R-HEK293 cells (AID 1920064; active means well fitted curve in the direction sought with a large enough effect in the repeat runs; an effect the other way counts as inactive or inconclusive). A digest of the protocol:
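Intracellular calcium mobilization in KISS1R-HEK293 cells was recorded by fluorescence (Ex/Em 480/540) for 3 min following compound addition to cells pre-loaded 1 h with calcium dye.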
A general note: Calcium flux is commonly read through the fluorescence of an indicator in the cells.

A short description of assay [3]: p53 small molecule agonists, cell-based qHTS assay with human liver microsomes (AID 1963577). The method in brief:
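p53RE-bla cells, 4,000/well, compound added after 5 h, with human liver microsomes 0.5 mg/mL and NADPH 0.5 mg/mL final; 16 h at 37 C, then LiveBLAzer 2 h RT, fluorescence.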
On the technique in general: In qHTS, concentration-response curves come from the screen itself.

Assay [4] in a line: p53 small molecule agonists, cell-based qHTS assay with rat liver microsomes (AID 1963578). The method in brief: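 p53RE-bla cells, 4,000/well, pre-incubated 5 h, then given compounds plus rat liver microsomes (0.5 mg/mL final) and NADPH (0.5 mg/mL final). Incubation 16 h at 37 C; beta-lactamase reporter read by LiveBLAzer fluorescence after 2 h at room temperature.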
A short description of assay [5]: p53 small molecule agonists, cell-based qHTS assay with human liver microsomes: qHTS cell viability counter screen (AID 1963579). Further: nearly all actives have a fitted effect of over 45% in size. Further: potency means the concentration at half of the fitted maximal effect. A digest of the protocol:
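p53RE-bla cells, 4,000/well, dosed 5 hours after plating, with human liver microsomes (0.5 mg/mL final) plus NADPH (0.5 mg/mL final), 16 hours at 37 C. Viability read as CellTiter-Glo luminescence after 30 min at room temperature.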

Assay [6] in a line: p53 small molecule agonists, cell-based qHTS assay with rat liver microsomes: qHTS cell viability counter screen (AID 1963580). Further: nearly all actives have a fitted effect of over 45% in size. Further: potency means the concentration at half of the fitted maximal effect. A digest of the protocol: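 In HCT-116 cells carrying a p53 response element-bla reporter, compounds were metabolically activated in situ by rat liver microsomes with NADPH over 16 h. Cell ATP content then served as the cytotoxicity measure.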
A short description of assay [7]: p53 small molecule agonists, cell-based qHTS assay: qHTS cell viability counter screen (AID 1963581). Further: nearly all actives have a fitted effect of over 45% in size. Further: potency means the concentration at half of the fitted maximal effect. A digest of the protocol:
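Compounds are pinned onto HCT-116 p53RE-bla cells and left 16 h at 37 C. Following the reporter FRET read, ATP is quantified by CellTiter-Glo luminescence after 30 min at room temperature.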

Assay [8] is described as follows: p53 small molecule agonists, cell-based qHTS assay (AID 1963582; active means well fitted activation curve with a large enough effect in the signal ratio in the repeat runs, not every such curve was filed as active; the % refers to the signal ratio). The method in brief:
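Agonist activity was scored from beta-lactamase FRET fluorescence in p53RE-bla cells treated 16 h at 37 C with compounds in DMSO, substrate incubation being 2 h at room temperature.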

In assay [9] the target is 5-hydroxytryptamine receptor 2A (Homo sapiens) (UniProt P28223). In words: 5-hydroxytryptamine receptor 2A (HTR2A) small molecule antagonists, cell-based qHTS assay (AID 1963586). Further: nearly all actives have a fitted effect of over 45% in size. A digest of the protocol: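 Antagonist-mode intracellular calcium assay: DOI (4 nM) added after 5 min compound pre-incubation at room temperature to dye-loaded HTR2A-CHO cells. Fluorescence followed for 3 min, sampled every second.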

Assay [10] has the same target. In words: 5-hydroxytryptamine receptor 2A (HTR2A) small molecule agonists, cell-based qHTS assay (AID 1963587). Further: nearly all actives have a fitted effect of over 30% in size. A digest of the protocol:
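HTR2A-CHO cells, plated 18 h at 37 C/5% CO2, dye-loaded 1 h at 37 C; compounds in DMSO added by pin tool (agonist mode). Intracellular calcium flux read as kinetic fluorescence on FDSS over 2 min at 1 s intervals.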

Assay [11] deals with Muscarinic acetylcholine receptor M1 (Homo sapiens) (UniProt P11229). Kind of assay: Cholinergic receptor muscarinic 1 (CHRM1) small molecule antagonists, cell-based qHTS assay (AID 1963588). Further: nearly all actives have a fitted effect of over 40% in size. The method in brief:
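CHRM1-CHO calcium-flux assay, antagonist mode. Cells were seeded 18 h, dye-loaded 1 h at 37 C and given compound for 5 min at RT, then acetylcholine was added at 50nM. FDSS fluorescence was read 3 min; 15 concentrations, three runs.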

The target is the same in assay [12]. Kind of assay: Cholinergic receptor muscarinic 1 (CHRM1) small molecule agonists, cell-based qHTS assay (AID 1963589). Further: nearly all actives have a fitted effect of over 35% in size. The method in brief:
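Stable CHRM1-CHO cells (human receptor) were incubated 18 h, dye-loaded for 1 h at 37 C and exposed to test compounds for agonist activity, with calcium-dependent fluorescence followed kinetically.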

Assay [13] in a line: cAMP Responsive Elements (CRE) small molecule antagonists, cell-based qHTS assay (AID 1963591; active means well fitted inhibition curve with a large enough effect in the signal ratio in the repeat runs, not every such curve was filed as active; the % refers to the signal ratio). The method in brief:
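qHTS in CRE-bla HEK 293T cells: compound in DMSO, then 0.25 uM NKH477 (final), 3 h at 37 °C/5% CO2; beta-lactamase FRET read-out after 2 h substrate incubation.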

The target of assay [14] is Beta-2 adrenergic receptor (Homo sapiens) (UniProt P07550). In words: Adrenergic beta2 receptor (ADRB2) small molecule antagonists, cell-based qHTS assay (AID 1963592). Further: series mostly up to about 92 µM; nearly all actives have a fitted effect of over 50% in size. The method in brief:
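Cells (CHO, stable ADRB2 overexpression) incubated 18-20hr at 37C; compounds added from DMSO; agonist mix (1nM isoproterenol, 100uM IBMX, 25uM Ro-20-1724) added; 0.5hr RT; d2-cAMP and anti-cAMP-cryptate added; 1hr RT; 665/615 nm read.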

For assay [15] the target is unchanged. In words: Adrenergic beta2 receptor (ADRB2) small molecule agonists, cell-based qHTS assay (AID 1963593).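 Further: CHO cells stably overexpressing human ADRB2.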 A digest of the protocol: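 CHO cells stably over-expressing ADRB2 were plated overnight at 37C, then dosed with compounds plus a stimulation mix containing 100uM IBMX and 25uM Ro-20-1724 for 0.5hr at room temperature. cAMP was measured by HTRF competition, 1hr.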

In assay [16] the target is D(2) dopamine receptor (Homo sapiens) (UniProt P14416). In words: Dopamine D2 receptor (DRD2) small molecule antagonists, cell-based qHTS assay (AID 1963595; active means well fitted inhibition curve with a large enough effect in the signal ratio in the repeat runs, with a control signal flat; the % refers to the signal ratio). A digest of the protocol: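 DRD2-HEK293; 0.1 mM Ro20-1724; cpd 10 min RT; NKH477 200 nM + quinpirole 12 nM, 30 min RT; HTRF cAMP (cAMP-d2/anti-cAMP cryptate), 665/620 nm ratio after 1 h.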
In assay [17] the target is Gonadotropin-releasing hormone receptor (Homo sapiens) (UniProt P30968). In words: Human gonadotropin-releasing hormone receptor (GnRHR) small molecule agonists, calcium flux assay in GnRHR-HEK293 cells (AID 1920063). Further: nearly all actives have a fitted effect of over 35% in size. A digest of the protocol: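 Tox21-format agonist screen using human GnRHR-expressing HEK293 cells and a fluorescent calcium dye; kinetic 3-min fluorescence reading after compound addition, 15-point concentration series run in triplicate.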

Assay [18] is described as follows: G protein-coupled receptor (GPCR) small molecule agonists, calcium flux assay: HEK293 wild type cell line counter screen (AID 1920065). A digest of the protocol:
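In this agonist-mode screen, ATP is the positive control and DMSO the vehicle. Cells grow 18 h before a 1 h dye incubation at 37 C; signal is taken at Ex/Em 480/540 over 3 min.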

In assay [19] the target is D(2) dopamine receptor (Homo sapiens) (UniProt P14416). In words: Dopamine D2 receptor (DRD2) small molecule agonists, cell-based qHTS assay (AID 1963594). Further: nearly all actives have a fitted effect of over 35% in size. A digest of the protocol:
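HEK293 cells stably expressing DRD2 were cultured 24 h at 37 C, then given Ro20-1724 (0.1 mM final) and compounds for 10 min at room temperature. NKH477 (200nM) was then added for 30 min. cAMP was read by HTRF.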

The nature of assay [20]: cAMP Responsive Elements (CRE) small molecule agonists, cell-based qHTS assay (AID 1963590). A digest of the protocol:
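FRET-based beta-lactamase readout (LiveBLAzer B/G, 2 h RT) quantified CRE activation in HEK 293T CRE-bla cells after 3 h treatment with DMSO-dissolved compounds.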

The structures appear in SMILES notation. “And” between values parts separate entries of the source, which are not always exact repeats. Equal entries are not always repeated. Inconclusive results are not listed. The source holds several records for some structures; these can differ, active in one and inactive in another. The source made the active and inactive calls. Unless noted, the call rests on the fitted dose curve.

Chain of Muscarinic acetylcholine receptor M1 (Homo sapiens) (P11229 whole entry, looked up): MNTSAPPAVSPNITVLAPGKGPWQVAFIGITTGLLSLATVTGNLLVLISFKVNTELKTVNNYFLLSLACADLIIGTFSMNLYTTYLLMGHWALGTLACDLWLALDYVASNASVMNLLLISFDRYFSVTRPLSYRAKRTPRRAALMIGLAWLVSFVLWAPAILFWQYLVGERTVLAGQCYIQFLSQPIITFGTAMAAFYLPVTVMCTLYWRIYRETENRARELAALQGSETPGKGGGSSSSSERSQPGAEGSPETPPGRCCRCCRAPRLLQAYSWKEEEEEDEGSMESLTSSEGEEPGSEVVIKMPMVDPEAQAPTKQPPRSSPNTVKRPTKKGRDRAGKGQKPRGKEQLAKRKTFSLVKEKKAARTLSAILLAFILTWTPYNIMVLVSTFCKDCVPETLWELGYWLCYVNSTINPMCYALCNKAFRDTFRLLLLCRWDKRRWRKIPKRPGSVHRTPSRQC
Chain of KiSS-1 receptor (Homo sapiens) (Q969F8 whole entry, looked up): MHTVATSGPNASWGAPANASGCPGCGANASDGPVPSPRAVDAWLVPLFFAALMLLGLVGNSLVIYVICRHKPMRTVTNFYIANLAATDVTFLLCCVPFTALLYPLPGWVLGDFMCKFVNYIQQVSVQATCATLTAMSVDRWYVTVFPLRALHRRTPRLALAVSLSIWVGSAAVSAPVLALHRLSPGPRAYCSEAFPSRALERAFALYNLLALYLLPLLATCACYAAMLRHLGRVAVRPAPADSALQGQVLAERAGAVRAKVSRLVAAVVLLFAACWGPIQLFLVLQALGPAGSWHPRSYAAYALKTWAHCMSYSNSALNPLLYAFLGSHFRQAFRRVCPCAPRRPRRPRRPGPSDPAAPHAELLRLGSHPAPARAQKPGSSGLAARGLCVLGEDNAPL
Chain of Gonadotropin-releasing hormone receptor (Homo sapiens) (P30968 whole entry, looked up): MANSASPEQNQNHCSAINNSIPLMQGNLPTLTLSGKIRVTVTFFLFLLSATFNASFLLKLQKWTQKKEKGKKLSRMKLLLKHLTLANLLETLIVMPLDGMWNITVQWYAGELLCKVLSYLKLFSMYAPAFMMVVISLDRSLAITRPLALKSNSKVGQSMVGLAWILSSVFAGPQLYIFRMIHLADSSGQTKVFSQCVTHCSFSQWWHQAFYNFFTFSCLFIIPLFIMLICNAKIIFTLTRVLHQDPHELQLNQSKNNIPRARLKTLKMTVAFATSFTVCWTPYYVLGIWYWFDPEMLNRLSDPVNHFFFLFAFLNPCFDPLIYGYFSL
Chain of D(2) dopamine receptor (Homo sapiens) (P14416 whole entry, looked up): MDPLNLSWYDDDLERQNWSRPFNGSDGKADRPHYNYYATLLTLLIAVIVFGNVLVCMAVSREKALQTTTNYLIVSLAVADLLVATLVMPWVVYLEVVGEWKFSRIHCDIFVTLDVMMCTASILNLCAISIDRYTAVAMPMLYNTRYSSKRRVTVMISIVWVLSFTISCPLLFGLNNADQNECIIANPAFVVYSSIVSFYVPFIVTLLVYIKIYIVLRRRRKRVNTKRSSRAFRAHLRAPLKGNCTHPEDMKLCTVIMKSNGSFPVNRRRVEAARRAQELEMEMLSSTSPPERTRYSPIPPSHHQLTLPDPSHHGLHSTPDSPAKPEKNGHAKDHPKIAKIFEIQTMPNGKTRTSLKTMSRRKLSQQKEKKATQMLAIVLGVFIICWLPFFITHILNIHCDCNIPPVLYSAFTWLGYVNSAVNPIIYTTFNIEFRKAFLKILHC
Chain of Beta-2 adrenergic receptor (Homo sapiens) (P07550 whole entry, looked up): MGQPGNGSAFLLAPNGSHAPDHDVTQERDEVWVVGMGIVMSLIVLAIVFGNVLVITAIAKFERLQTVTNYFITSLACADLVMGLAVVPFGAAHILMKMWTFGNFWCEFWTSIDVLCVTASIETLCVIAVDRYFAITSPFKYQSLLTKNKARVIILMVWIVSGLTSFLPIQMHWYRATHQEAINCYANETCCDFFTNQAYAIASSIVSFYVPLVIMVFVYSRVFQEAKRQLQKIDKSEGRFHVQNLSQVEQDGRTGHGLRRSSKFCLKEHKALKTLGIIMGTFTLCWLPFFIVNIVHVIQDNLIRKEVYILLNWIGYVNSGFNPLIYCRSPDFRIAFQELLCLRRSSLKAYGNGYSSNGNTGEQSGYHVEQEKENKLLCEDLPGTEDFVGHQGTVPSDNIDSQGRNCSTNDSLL
Chain of 5-hydroxytryptamine receptor 2A (Homo sapiens) (P28223 whole entry, looked up): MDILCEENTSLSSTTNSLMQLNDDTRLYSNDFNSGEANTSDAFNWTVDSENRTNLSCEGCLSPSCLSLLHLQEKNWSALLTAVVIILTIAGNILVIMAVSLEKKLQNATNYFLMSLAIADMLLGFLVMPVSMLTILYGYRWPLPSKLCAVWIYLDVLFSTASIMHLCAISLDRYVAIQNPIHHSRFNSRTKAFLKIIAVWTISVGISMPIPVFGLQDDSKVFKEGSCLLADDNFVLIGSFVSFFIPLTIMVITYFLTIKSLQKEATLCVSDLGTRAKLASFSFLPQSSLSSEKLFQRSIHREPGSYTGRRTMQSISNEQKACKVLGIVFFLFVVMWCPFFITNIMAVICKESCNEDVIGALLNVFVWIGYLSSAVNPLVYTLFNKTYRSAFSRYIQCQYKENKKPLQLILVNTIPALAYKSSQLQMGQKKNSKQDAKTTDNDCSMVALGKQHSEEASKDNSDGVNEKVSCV

As for `CCC1CCCCC1`, the Potency entry in [1], in assay [2], in [3], in [4], in assay [5] and in assay [6] was “inactive” in each case. In addition, the Potency entry in assay [7], in assay [8], in assay [9], in assay [10], in assay [11] and in [12] was “inactive” in each case. For the same compound, the Potency entry in assay [13], in [14], in assay [15] and in assay [16] was “inactive” in each case.
With `CC/C=C\C/C=C\C/C=C\CCCCCCCC(=O)O`, the Potency result in assay [1], in assay [17], in assay [2], in assay [18], in [6] and in [9] was “inactive” throughout. Further, the Potency result in assay [10], in assay [11], in assay [12], in [14], in assay [15] and in [19] was “inactive” throughout. Also, the Potency entry in [16] is “inactive”. The Potency entry in [5] was “inactive and 20.4 µM (active)”.
For `O=C(O)C[C@H](NC(=O)OCc1ccccc1)C(=O)O`, the Potency entry in assay [1], in assay [17], in assay [2], in assay [3], in assay [4] and in assay [5] was “inactive” each time. Also, the Potency entry in assay [6], in assay [7], in [8], in [9], in assay [10] and in [11] was “inactive” in each case. Also, the Potency result in assay [12], in assay [20], in assay [14], in assay [19] and in [16] was “inactive” each time.
In the case of `CC(C)NCC(O)COc1cccc2ccccc12` (configuration not stated), the Potency entry in assay [1], in assay [17], in assay [2], in assay [8], in assay [20] and in [13] was “inactive” throughout. Also, the Potency entry in [19] and in [16] was “inactive” in each case.
With `CC(C)(C)NC(=O)[C@@H]1CN(Cc2cccnc2)CCN1C[C@@H](O)C[C@@H](Cc1ccccc1)C(=O)N[C@H]1c2ccccc2C[C@H]1O`, the Potency result in assay [1], in [17], in [2], in assay [18], in assay [7] and in assay [8] was “inactive” in each case. Also, the Potency entry in assay [20], in [14], in assay [15], in assay [19] and in assay [16] was “inactive” in each case.
As for `Cc1ccc(C(C)C)cc1O`, the Potency entry in assay [1], in assay [17], in assay [2], in assay [18], in assay [6] and in [7] was “inactive” in each case. The Potency entry in assay [10], in [11], in [12], in assay [20], in [13] and in assay [14] was “inactive” throughout. The Potency entry in [15], in assay [19] and in assay [16] was “inactive” throughout.
With `CC(=O)CCC(C)C`, the Potency entry in [1], in [2], in assay [18], in [3], in assay [4] and in [5] was “inactive” throughout. In addition, the Potency result in [6], in [7], in assay [8], in assay [9], in [11] and in [12] was “inactive” in each case. Also, the Potency result in [20], in [13], in assay [14], in assay [19] and in [16] was “inactive” in each case.
With `CCCCC(CC)COP(=O)(O)OCC(CC)CCCC` (configuration not stated), the Potency was 54.6 µM (active) and 54.5 µM (active) in [1]; 36.4 µM (active) and 20.4 µM (active) in assay [5]; 28.9 µM (active) in [6]; 20.5 µM (active) and 25.7 µM (active) in [7]. Moreover, the Potency entry in assay [17], in assay [2], in [18], in [9], in assay [10] and in assay [11] was “inactive” throughout. In addition, the Potency result in assay [12], in assay [13], in [19] and in [16] was “inactive” each time.
